# About 83,000 compounds went through this panel and 20% of them were active in at least one assay; those are over-represented in the sample as a whole.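 Single-concentration screen, 48 h exposure, 96-well plates. Endpoint: percent growth. Below 10 = active.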 Unmarked numbers belong to inactive results. Calls of active or inactive are those of the source.
# How the values were obtained:
# Experiment in all cases: NCI-60 one-dose screen, 48 h (100 = growth as untreated, 0 = no growth, -100 = all killed)
# Conditions in all cases: 10 µM unless noted
# RPMI-8226 leukemia = test system: RPMI-8226 leukemia
# OVCAR-8 ovarian = test system: OVCAR-8 ovarian
# OVCAR-5 ovarian = test system: OVCAR-5 ovarian
# OVCAR-4 ovarian = test system: OVCAR-4 ovarian
# SK-OV-3 ovarian = test system: SK-OV-3 ovarian
# IGROV1 ovarian = test system: IGROV1 ovarian
# OVCAR-3 ovarian = test system: OVCAR-3 ovarian
# HS 578T breast = test system: HS 578T breast
# NCI/ADR-RES ovarian = test system: NCI/ADR-RES ovarian
# T-47D breast = test system: T-47D breast
# BT-549 breast = test system: BT-549 breast
# MDA-MB-435 melanoma = test system: MDA-MB-435 melanoma
# SW-620 colon = test system: SW-620 colon
# MCF7 breast = test system: MCF7 breast
# HCT-116 colon = test system: HCT-116 colon
# HCC-2998 colon = test system: HCC-2998 colon
# KM12 colon = test system: KM12 colon
Structure (SMILES),growth (RPMI-8226 leukemia),growth (OVCAR-8 ovarian),growth (OVCAR-5 ovarian),growth (OVCAR-4 ovarian),growth (SK-OV-3 ovarian),growth (IGROV1 ovarian),growth (OVCAR-3 ovarian),growth (HS 578T breast),growth (NCI/ADR-RES ovarian),growth (T-47D breast),growth (BT-549 breast),growth (MDA-MB-435 melanoma),growth (SW-620 colon),growth (MCF7 breast),growth (HCT-116 colon),growth (HCC-2998 colon),growth (KM12 colon)
COc1cc2c(cc1OC)C(Sc1ccc(SC)cc1)c1c(nc(N)c(C#N)c1N)O2 (centres undefined),-37.9% (active),-90.6% (active),-63.1% (active),-94.8% (active),-85.1% (active),-68.9% (active),-88.7% (active),4.87% (active),-23.2% (active),-47.1% (active),-73.9% (active),-90.8% (active),-68.9% (active),-51.2% (active),-86.8% (active),-84.9% (active),-72% (active)
Cc1cc2nc(NC(=O)CN3CCN(CCN4C(=O)c5cccc6cccc(c56)C4=O)CC3)sc2cc1C,57.8%,79.7%,93.6%,84.3%,102%,77.6%,101%,92%,79%,83.9%,86.1%,91.4%,96%,74.8%,74.7%,101%,92.5%
CCCOc1ccc2nc(NC(=O)OC)[nH]c2c1,7.83% (active),3.91% (active),39.2%,53.3%,4.92% (active),36.9%,-46.8% (active),29.8%,-6.3% (active),89.8%,33.4%,-49.3% (active),22.8%,–,9.34% (active),-14% (active),5.74% (active)
CC(=O)O[C@H]1CC[C@]2(C)[C@H]3CC=C4[C@@H]5CC(C)(C)CC[C@]5(C(=O)NCCNCCNCCN)CC[C@@]4(C)[C@]3(C)CC[C@H]2C1(C)C,-23.7% (active),-0.659% (active),10%,34.9%,101%,46.9%,-30.6% (active),92.2%,74.6%,-15.1% (active),87.2%,9.05% (active),-83.1% (active),-85.9% (active),-80.8% (active),1.19% (active),85.3%
CC(C)c1c(C(=O)c2ccccc2)c(-c2ccccc2)c(-c2ccc(F)cc2)n1CC[C@@H](O)C[C@@H](O)CC(=O)O,67.1%,49.6%,88.2%,87.5%,84.5%,39.5%,83.9%,17.1%,48.9%,91.4%,70.2%,68.9%,76.2%,–,47.4%,85.6%,91%
Cc1nc2ccccc2n1C(=O)C[C@@H]1NC(=S)NC1=O,111%,93.6%,85.6%,101%,100%,94.8%,108%,104%,101%,96.7%,95.5%,97.8%,99.4%,93.9%,92.5%,102%,102%
CCOc1nc(-c2ccccc2)cc2c(O)c(C(=O)O)[nH]c(=O)c12,58.1%,107%,104%,99%,97.5%,96.1%,101%,104%,60.9%,97.9%,108%,109%,114%,103%,105%,–,93.4%
Cc1ccc(OC(=O)c2ccc(Cl)cc2)cc1,92.4%,96.7%,97%,79.8%,116%,116%,99.9%,110%,107%,103%,100%,99.1%,87.3%,102%,57.9%,95.3%,104%
COc1cccc(-c2nc3sccn3c2-c2ccnc(NCCCNS(=O)(=O)c3c(Cl)cccc3Cl)c2)c1,4.47% (active),51.5%,85.6%,56.7%,90.4%,72.1%,69.8%,76.1%,29.9%,5.35% (active),43.2%,64.5%,76.8%,65.8%,52.6%,84.8%,68.2%
COc1ccc(/C=C/C(=O)c2ccc(O)c(CN3CCN(c4cc5c(cc4F)c(=O)c(C(=O)O)cn5C4CC4)CC3)c2)cc1,-3.49% (active),13.2%,47.5%,88.1%,46.5%,33.8%,19.1%,35.4%,43.1%,37.6%,17.7%,28.3%,17.5%,8.68% (active),9.41% (active),43.5%,24.8%
CSc1nc(-c2cccc(NC(=O)CCl)c2)c(C#N)c(=O)n1C,-18.3% (active),72.6%,26.7%,12.5%,109%,-64.5% (active),8.91% (active),88.1%,75.8%,34.5%,53.4%,54.5%,27.3%,20.6%,7.55% (active),116%,98.5%
O=C(O)c1ccc(N=CC(=O)c2ccc(-c3ccccc3)cc2)cc1,90.3%,98.7%,92.6%,101%,110%,102%,119%,88.9%,94.9%,100%,103%,103%,93.3%,97.6%,97.9%,96.7%,102%
COc1cccc(-c2nn(C(C)(C)C)cc2-c2ccnc(NCCCNS(=O)(=O)c3ccc(C)cc3)c2)c1,99.3%,103%,105%,103%,113%,111%,122%,103%,98.4%,98.1%,101%,104%,103%,102%,96.7%,113%,101%
COc1ccc(-c2nc3ccc(-c4nc5ccc(N6CCN(C)CC6)cc5[nH]4)cc3[nH]2)cc1OC,110%,55.8%,99.1%,68.4%,74.2%,79.6%,30.4%,72.2%,103%,28.3%,63%,41.9%,49.2%,21.1%,23.5%,77.7%,97.8%
Cc1cc(NS(=O)(=O)c2ccc(-c3cnc(C4CC4)o3)cc2)ccc1Cl,24.8%,12.9%,22%,44.7%,32.4%,27.7%,-20.9% (active),11.9%,0.314% (active),32.4%,28.8%,0.57% (active),21.7%,11.1%,13.3%,25.1%,27%
CCCCC[C@H]1C/C=C2/C(=O)C=C[C@@H]2C/C=C\CCCC(=O)O1,-13.4% (active),5.97% (active),-9.16% (active),14.1%,-11.6% (active),-42.8% (active),-58.8% (active),23.3%,10.3%,-2.9% (active),-11.2% (active),-26.7% (active),0.0064% (active),0.464% (active),-67.6% (active),–,-83.6% (active)
O=C1NC(=O)C(c2ccc(Cl)cc2Cl)N1 (centres undefined),109%,–,106%,113%,108%,114%,112%,102%,106%,111%,122%,113%,106%,101%,103%,–,104%
COc1cc(-c2nn(C)nc2-c2cc3ccccc3s2)cc(OC)c1OC,20.7%,–,57.2%,57.1%,21.2%,39%,0.446% (active),19.3%,9.9% (active),56.5%,18.8%,-41% (active),26.7%,17%,15.9%,49.4%,19.5%

# Reference: PubChem BioAssay (NCI)
